The chains are these.
B1: ENSMUSG00000061578.1206|Ksr2 (ssRNA)
RNA: GGGAGUUCUACAGUCCGACGAUCGCUUCGAUAUCCGCAUGCUAUAUGGACACACUAGAAAGCCCAUCCUAGGUCUUUCCAUGGUCUCUCACACCCCUGUCCCCGUCCCCUCCACCCCCCGGCAGCAUGCUUCACUCUAUGAAUGAGCCGCUGGGAUAUUGACAUGGAGAUGUGUUGAUGGAAAAAGCCUCCACACCCAACAUAACUCUCCAGAGAGAUAUUGAAAGUGAUGGGCAGAGAGUCUGACAAUGACCCAGGGGUCAUUGUGAGUCCUAGGCUGAAUCUGUAAUGGGGUCCAAAGUGCCUCUUGCGGUCGCACUAGUGUGGAAUUCUCGGGUGUCAAGG
B2: ENSMUSG00000022095.191|Fam160b2 (ssRNA)
RNA: GGGAGUUCUACAGUCCGACGAUCGCUUCGAUAUCCGCAUGCUACCUGGGCAAGGAGGAGCAGGCCAGAGCCCCUUUUGCUUCCUUUUCCUGCCCAUGCCACCUCUCGAAGCCGGGCACAGGUUGCCAGGAGGUGACAUGAAAGAGGAGGAAACUCCAUGACCUCUACAUCCCCCGCAGUCCUCCCAGCGGGGGAGGACUUCUCUGCUGCUCCGAAGAACAUCAUGCACUCCUGUGUGUGUGUGUGAGUGUGUGUGUGUGUGUGUGUGUGUGUGUGUGUGUAUGUGUGUGUAUAUGUGUGUGUGCUCUUGCGGUCGCACUAGUGUGGAAUUCUCGGGUGUCAAGG
B3: ENSMUSG00000022095.185|Fam160b2 (ssRNA)
RNA: GGGAGUUCUACAGUCCGACGAUCGCUUCGAUAUCCGCAUGCUAUUACCUCACAACAGGCCUGCAGUUGUUGGCUUCCCUCCUGGGCAAGGAGGAGCAGGCCAGAGCCCCUUUUGCUUCCUUUUCCUGCCCAUGCCACCUCUCGAAGCCGGGCACAGGUUGCCAGGAGGUGACAUGAAAGAGGAGGAAACUCCAUGACCUCUACAUCCCCCGCAGUCCUCCCAGCGGGGGAGGACUUCUCUGCUGCUCCGAAGAACAUCAUGCACUCCUGUGUGUGUGUGUGAGUGUGUGUGUGUGUGUGUGUGCUCUUGCGGUCGCACUAGUGUGGAAUUCUCGGGUGUCAAGG
B4: ENSMUSG00000022095.194|Fam160b2 (ssRNA)
RNA: GGGAGUUCUACAGUCCGACGAUCGCUUCGAUAUCCGCAUGCUAGGCCAGAGCCCCUUUUGCUUCCUUUUCCUGCCCAUGCCACCUCUCGAAGCCGGGCACAGGUUGCCAGGAGGUGACAUGAAAGAGGAGGAAACUCCAUGACCUCUACAUCCCCCGCAGUCCUCCCAGCGGGGGAGGACUUCUCUGCUGCUCCGAAGAACAUCAUGCACUCCUGUGUGUGUGUGUGAGUGUGUGUGUGUGUGUGUGUGUGUGUGUGUGUGUAUGUGUGUGUAUAUGUGUGUGUGUGUGUGUAUGUGUGUGUGCUCUUGCGGUCGCACUAGUGUGGAAUUCUCGGGUGUCAAGG
B5: ENSMUSG00000022095.193|Fam160b2 (ssRNA)
RNA: GGGAGUUCUACAGUCCGACGAUCGCUUCGAUAUCCGCAUGCUAGGAGCAGGCCAGAGCCCCUUUUGCUUCCUUUUCCUGCCCAUGCCACCUCUCGAAGCCGGGCACAGGUUGCCAGGAGGUGACAUGAAAGAGGAGGAAACUCCAUGACCUCUACAUCCCCCGCAGUCCUCCCAGCGGGGGAGGACUUCUCUGCUGCUCCGAAGAACAUCAUGCACUCCUGUGUGUGUGUGUGAGUGUGUGUGUGUGUGUGUGUGUGUGUGUGUGUGUAUGUGUGUGUAUAUGUGUGUGUGUGUGUGUAUGUGCUCUUGCGGUCGCACUAGUGUGGAAUUCUCGGGUGUCAAGG
B6: ENSMUSG00000022095.192|Fam160b2 (ssRNA)
RNA: GGGAGUUCUACAGUCCGACGAUCGCUUCGAUAUCCGCAUGCUACAAGGAGGAGCAGGCCAGAGCCCCUUUUGCUUCCUUUUCCUGCCCAUGCCACCUCUCGAAGCCGGGCACAGGUUGCCAGGAGGUGACAUGAAAGAGGAGGAAACUCCAUGACCUCUACAUCCCCCGCAGUCCUCCCAGCGGGGGAGGACUUCUCUGCUGCUCCGAAGAACAUCAUGCACUCCUGUGUGUGUGUGUGAGUGUGUGUGUGUGUGUGUGUGUGUGUGUGUGUGUAUGUGUGUGUAUAUGUGUGUGUGUGUGUGCUCUUGCGGUCGCACUAGUGUGGAAUUCUCGGGUGUCAAGG
B7: ENSMUSG00000022095.184|Fam160b2 (ssRNA)
RNA: GGGAGUUCUACAGUCCGACGAUCGCUUCGAUAUCCGCAUGCUACAGGCAUUACCUCACAACAGGCCUGCAGUUGUUGGCUUCCCUCCUGGGCAAGGAGGAGCAGGCCAGAGCCCCUUUUGCUUCCUUUUCCUGCCCAUGCCACCUCUCGAAGCCGGGCACAGGUUGCCAGGAGGUGACAUGAAAGAGGAGGAAACUCCAUGACCUCUACAUCCCCCGCAGUCCUCCCAGCGGGGGAGGACUUCUCUGCUGCUCCGAAGAACAUCAUGCACUCCUGUGUGUGUGUGUGAGUGUGUGUGUGUGUGCUCUUGCGGUCGCACUAGUGUGGAAUUCUCGGGUGUCAAGG
B8: ENSMUSG00000022095.190|Fam160b2 (ssRNA)
RNA: GGGAGUUCUACAGUCCGACGAUCGCUUCGAUAUCCGCAUGCUAUUCCCUCCUGGGCAAGGAGGAGCAGGCCAGAGCCCCUUUUGCUUCCUUUUCCUGCCCAUGCCACCUCUCGAAGCCGGGCACAGGUUGCCAGGAGGUGACAUGAAAGAGGAGGAAACUCCAUGACCUCUACAUCCCCCGCAGUCCUCCCAGCGGGGGAGGACUUCUCUGCUGCUCCGAAGAACAUCAUGCACUCCUGUGUGUGUGUGUGAGUGUGUGUGUGUGUGUGUGUGUGUGUGUGUGUGUAUGUGUGUGUAUAUGUGCUCUUGCGGUCGCACUAGUGUGGAAUUCUCGGGUGUCAAGG
B9: ENSMUSG00000022095.186|Fam160b2 (ssRNA)
RNA: GGGAGUUCUACAGUCCGACGAUCGCUUCGAUAUCCGCAUGCUACACAACAGGCCUGCAGUUGUUGGCUUCCCUCCUGGGCAAGGAGGAGCAGGCCAGAGCCCCUUUUGCUUCCUUUUCCUGCCCAUGCCACCUCUCGAAGCCGGGCACAGGUUGCCAGGAGGUGACAUGAAAGAGGAGGAAACUCCAUGACCUCUACAUCCCCCGCAGUCCUCCCAGCGGGGGAGGACUUCUCUGCUGCUCCGAAGAACAUCAUGCACUCCUGUGUGUGUGUGUGAGUGUGUGUGUGUGUGUGUGUGUGUGUGCUCUUGCGGUCGCACUAGUGUGGAAUUCUCGGGUGUCAAGG
B10: ENSMUSG00000022095.186|Fam160b2|219:232;234:260 (ssRNA)
RNA: GGGAGUUCUACAGUCCGACGAUCGCUUCGAUAUCCGCAUGCUACACAACAGGCCUGCAGUUGUUGGCUUCCCUCCUGGGCAAGGAGGAGCAGGCCAGAGCCCCUUUUGCUUCCUUUUCCUGCCCAUGCCACCUCUCGAAGCCGGGCACAGGUUGCCAGGAGGUGACAUGAAAGAGGAGGAAACUCCAUGACCUCUACAUCCCCCGCAGUCCUCCCAGCGGGGGAGGACUUCUCUGCUGCUCCGAAGAACAUCAUGCACUCCACACACACACACACACACACACACACACACACACACACACACCUCUUGCGGUCGCACUAGUGUGGAAUUCUCGGGUGUCAAGG
B11: ENSMUSG00000022095.184|Fam160b2|231:244;246:260 (ssRNA)
RNA: GGGAGUUCUACAGUCCGACGAUCGCUUCGAUAUCCGCAUGCUACAGGCAUUACCUCACAACAGGCCUGCAGUUGUUGGCUUCCCUCCUGGGCAAGGAGGAGCAGGCCAGAGCCCCUUUUGCUUCCUUUUCCUGCCCAUGCCACCUCUCGAAGCCGGGCACAGGUUGCCAGGAGGUGACAUGAAAGAGGAGGAAACUCCAUGACCUCUACAUCCCCCGCAGUCCUCCCAGCGGGGGAGGACUUCUCUGCUGCUCCGAAGAACAUCAUGCACUCCACACACACACACACACACACACACACACACCUCUUGCGGUCGCACUAGUGUGGAAUUCUCGGGUGUCAAGG
B12: ENSMUSG00000022095.183|Fam160b2 (ssRNA)
RNA: GGGAGUUCUACAGUCCGACGAUCGCUUCGAUAUCCGCAUGCUACGGCGCCAGGCAUUACCUCACAACAGGCCUGCAGUUGUUGGCUUCCCUCCUGGGCAAGGAGGAGCAGGCCAGAGCCCCUUUUGCUUCCUUUUCCUGCCCAUGCCACCUCUCGAAGCCGGGCACAGGUUGCCAGGAGGUGACAUGAAAGAGGAGGAAACUCCAUGACCUCUACAUCCCCCGCAGUCCUCCCAGCGGGGGAGGACUUCUCUGCUGCUCCGAAGAACAUCAUGCACUCCUGUGUGUGUGUGUGAGUGUGUGUGCUCUUGCGGUCGCACUAGUGUGGAAUUCUCGGGUGUCAAGG

The full ranking holds about 9,900 sequences; the median of “r (bound/input frequency ratio)” is about 0.7, and the highest 2% start at about 6.5. For the sample, the highest values were picked, then their nearest neighbours and some sequences at random.

Chain of TDP-43 (Q13148 whole entry): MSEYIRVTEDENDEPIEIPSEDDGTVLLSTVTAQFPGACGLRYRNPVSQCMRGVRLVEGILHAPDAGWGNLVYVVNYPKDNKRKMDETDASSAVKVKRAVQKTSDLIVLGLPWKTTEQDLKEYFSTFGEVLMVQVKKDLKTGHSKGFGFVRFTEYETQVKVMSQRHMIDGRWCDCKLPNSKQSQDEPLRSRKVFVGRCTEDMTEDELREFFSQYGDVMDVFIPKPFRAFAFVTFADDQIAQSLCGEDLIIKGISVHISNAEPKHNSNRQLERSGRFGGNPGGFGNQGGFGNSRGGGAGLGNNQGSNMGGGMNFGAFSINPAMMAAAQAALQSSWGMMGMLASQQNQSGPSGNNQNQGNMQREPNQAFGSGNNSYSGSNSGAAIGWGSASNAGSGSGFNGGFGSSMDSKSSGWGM

This assay deals with TDP-43 (Homo sapiens, UniProt Q13148 1-414). The assay can be described thus: RNA Bind-n-Seq with designed 260-mer pool; 25 mM Tris-HCl, 150 mM KCl, 3 mM MgCl2, BSA (printed 500 mg/mL), 20 units/mL SUPERase IN; pH not stated; 500 nM RNA pool, 1 h, 4 C; TDP-43 5, 50, 500 nM; high values mean tight binding. The following applies: protein: recombinant; tags: SBP (GST cleaved off with PreScission; pGEX-GST-SBP). Summed up:
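In 25 mM Tris-HCl, 150 mM KCl, 3 mM MgCl2, BSA and SUPERase IN, 500 nM of an in vitro-transcribed 260-nt 3′ UTR oligo pool was incubated for 1 h at 4 °C with SBP-tagged TDP-43 (5, 50 or 500 nM) captured on streptavidin beads. RNA remaining after washes was biotin-eluted, reverse transcribed, PCR-amplified and sequenced. Binding, R, is the bound-sample abundance of each oligo, normalized to mapped reads, divided by its abundance in input. Each duplicate used a separate, independent protein batch.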
For B1, the binding signal is 0.481 R (bound/input frequency ratio).
For B2, the binding signal is 5.73 R (bound/input frequency ratio).
Under B3 stands 4.85 R (bound/input frequency ratio).
B4: the binding signal was 7.48 R (bound/input frequency ratio).
As for B5, the figure is 8.43 R (bound/input frequency ratio).
Under B6 stands 8.2 R (bound/input frequency ratio).
For B7, the binding signal was 3.46 R (bound/input frequency ratio).
As for B8, the figure is 7.2 R (bound/input frequency ratio).
Under B9 stands 6.14 R (bound/input frequency ratio).
As for B10, the figure is 2.91 R (bound/input frequency ratio); as for B11, 3.13 R (bound/input frequency ratio).
Turning to B12, the binding signal is 1.73 R (bound/input frequency ratio).

These data come from paper PMC12864922, “TDP-43 directly inhibits mRNA accumulation in neurites through modulation of mRNA stability”.
